From PubChem BioAssay AID1963822 (ICCB-Longwood Screening Facility, Harvard Medical School, 2024) come the findings set out here.

The experiment in a line: anaerobic choline-dependent bacterial growth inhibition – minimal medium, absorbance (AID 1963822). As to conditions: Gram-negative bacterium anaerobic choline minimal medium.
Where [1] appears, read: measured here: choline growth z-score, timepoint 1, stronger effect = lower value.

The whole screen tested about 55,000 compounds, of which about 90 (0.2%) were called active. How the calls were made is not given here. Shown is part of a subset that was picked to be rich in actives.

`COc1ccc(-n2nnc3c(N4CCN(C(=O)CC5CCCC5)CC4)ncnc32)cc1`: the z-score (stronger effect = lower value) is -0.34 (inactive) and the z-score under setting [1] is 0.31.
As to `Cc1[nH]nc2c1C(C(=O)c1cccc(Cl)c1)CC(=O)N2` (stereo not drawn), the z-score runs as follows: (stronger effect = lower value) 0.36 (inactive); under setting [1], 0.1.
Regarding `COc1cccc(N2C(=O)c3cc(C)nn3CC2(C)C(=O)NCc2ccccc2)c1` (stereo not drawn), the z-score (stronger effect = lower value) was 0.09 (inactive) and the z-score under setting [1] was -0.96.
The corresponding values for `COc1cc(OC)cc(N2C=C(C#N)S(=O)(=O)c3cc(F)ccc32)c1` are 0.71 (inactive) and 0.22.
Taken in the same sequence, the figures for `CCOC(=O)CC1=CC(SCC(=O)c2cc(C)ccc2C)=Nc2ccccc2N1` were 0.16 (inactive) and 0.19.
The corresponding values for `Cc1cc(C)n(CCc2nc(-c3ccc(Cl)cc3)no2)n1` are -0.52 (inactive) and -1.19.
`COc1cc(OC)cc(C(=O)Nc2nc(CC(=O)Nc3ccc(OC)c(OC)c3)cs2)c1`: the z-score is -0.43 (inactive) (stronger effect = lower value) and -0.34 under setting [1].
The corresponding values for `COc1ccc(-c2cc3nc(C)cc(N4CCOCC4)n3n2)cc1OC` are 0.32 (inactive) and -0.41.
Taken in the same sequence, the figures for `COc1ccc(C2CC(c3c(O)n(C)c(=O)n(C)c3=O)=NN2)cc1` (stereo not drawn) were 0.56 (inactive) and 0.56.
The corresponding values for `COC(=O)CC1=CC(=O)N(CC(=O)Nc2ccc(C)cc2Br)c2ccccc2N1` are 0.27 (inactive) and 0.25.
On to `O=C(O)c1c[nH]c2ccc(S(=O)(=O)NC3CCCCNC3=O)cc2c1=O` (stereo not drawn), for which the z-score is 1.32 (inactive) (stronger effect = lower value) and 1.13 under setting [1].
Taken in the same sequence, the figures for `O=C(NC1CCCCC1)c1ccc(Cl)c(-n2nnc3cccnc32)c1` were 0.14 (inactive) and 0.44.
The corresponding values for `O=C(CCc1nc(CSc2nnc(-c3ccccc3)o2)no1)Nc1ccc(F)c(Cl)c1` are -0.29 (inactive) and -0.24.
The corresponding values for `O=C(NCCCN1CCCCC1)c1cc2n(n1)CCCN(Cc1ccc(F)cc1)C2=O` are 0.15 (inactive) and -0.23.
With `Cc1ccc(-n2nc(N3CCCN(C(=O)C4CCC4)CC3)ccc2=O)cc1C`, the z-score by setting is: (stronger effect = lower value) -0.57 (inactive); under setting [1], 1.18.
Taken in the same sequence, the figures for `Cc1cn(C)c(CC(=O)NC2CCN(Cc3ccccc3)CC2)c1C(=O)O` were -0.86 (inactive) and 0.19.
On to `COc1ccc2cc3c(nc2c1)N(C(=O)c1ccc(OC)c(OC)c1)CC3`, for which the z-score (stronger effect = lower value) was 0.77 (inactive) and the z-score under setting [1] was 0.04.
Taken in the same sequence, the figures for `CC(=O)Nc1ccc(N(C)CCCc2c(C)nn(C)c2C)c(C(=O)O)c1` were 0.96 (inactive) and 0.43.
The corresponding values for `CCSc1nc2ccc(NS(=O)(=O)Cc3cc(C)ccc3C)cc2s1` are 1.35 (inactive) and 0.62.
Taken in the same sequence, the figures for `Cc1nc(Nc2ccccc2)nc2c1C(=O)CC(C)C2` (stereo not drawn) were 0.7 (inactive) and 0.46.
With `CCOc1ccc(N2CCCCn3c2nc2c3c(=O)n(CCC(C)C)c(=O)n2C)cc1`, the z-score is -0.58 (inactive) (stronger effect = lower value) and 0.29 under setting [1].
Taken in the same sequence, the figures for `CCc1nc2ccccc2c(=O)n1Cc1noc(CN2C(=O)COc3ccccc32)n1` were 0.03 (inactive) and 0.5.
Taken in the same sequence, the figures for `CCCN(C)S(=O)(=O)c1c(C)[nH]c(-c2nnc(C3CCC3)o2)c1C` were 0.79 (inactive) and 0.59.
Taken in the same sequence, the figures for `CCC1(CC)Cc2ccccc2-c2[nH]c(=O)n(CC3=CCCO3)c(=O)c21` were 0.12 (inactive) and -1.14.
For the molecule `CCc1ccc(-c2ccc(=O)[nH]n2)cc1S(=O)(=O)N1CCOCC1`, the z-score reads like this: (stronger effect = lower value) -0.21 (inactive); under setting [1], -0.65.
Taken in the same sequence, the figures for `CCCCC/C=C\C/C=C\CCCCCCCCCC(=O)O` were -3.44 (active) and -3.23.
The corresponding values for `Cc1cccc(C2C3=C(CC(c4ccccc4)CC3=O)Nc3onc(C)c32)c1` (stereo not drawn) are 1.84 (inactive) and 1.45.
Turning to `Cn1c(=O)c2[nH]c(-c3ccncc3)nc2n(C)c1=O`, the z-score by setting is: (stronger effect = lower value) -1.62 (inactive); under setting [1], -1.51.
The corresponding values for `COC(=O)c1cnc(N(C)C2CCCCC2)c2ccccc12` are 0.22 (inactive) and -0.03.
Taken in the same sequence, the figures for `Cc1ccc(/C=C/c2nn3c(-c4ccoc4C)nnc3s2)cc1C` were -0.03 (inactive) and 0.36.
Take `CCOc1ccc(N(Cc2nc3nc(C)cc(C)n3n2)C(=O)CC(C)C)cc1`: the z-score runs as follows: (stronger effect = lower value) -0.89 (inactive); under setting [1], -1.11.
Taken in the same sequence, the figures for `CCC(=O)Nc1cccc(-c2noc(C3CCCN(C(=O)c4ccc(F)cc4)C3)n2)c1` (stereo not drawn) were 0.07 (inactive) and -0.16.
Regarding `O=C(Cn1nc2n(CCc3ccccc3)c(=O)c3ccccc3n2c1=O)NCc1ccccc1Cl`, the z-score runs as follows: (stronger effect = lower value) 0.2 (inactive); under setting [1], 0.39.
Taken in the same sequence, the figures for `O=C(NCCc1cnc[nH]1)c1ccc(Cn2c(SCc3ccc(F)cc3)nc3cccnc32)cc1` were -0.7 (inactive) and -0.94.
Taken in the same sequence, the figures for `O=C(NCc1ccc(Cl)cc1)c1ccc(-n2nnc3cccnc32)cc1` were 0.42 (inactive) and 0.46.
Taken in the same sequence, the figures for `COC(=O)Cn1nc2c(-c3nc(-c4ccc(Cl)cc4)no3)cccn2c1=O` were -0.55 (inactive) and -1.3.
`COc1ccc(C2N=C(Nc3ccc(C(C)C)cc3)Nc3nc(C)cc(=O)n32)cc1OC` (stereo not drawn): the z-score runs as follows: (stronger effect = lower value) 0.3 (inactive); under setting [1], -0.84.
The corresponding values for `O=C(NC1CC1)C1CCCN(c2ccc3cc(S(=O)(=O)N4CCCCC4)ccc3n2)C1` (stereo not drawn) are -0.89 (inactive) and -0.76.
The corresponding values for `CC(C)CSc1nn(C)c2nc3c(c(=O)n12)C(C)(C)Cc1ccccc1-3` are 0.12 (inactive) and -0.98.
The corresponding values for `CC(=O)Nc1ccc(S(=O)(=O)N2CCN(Cc3nc4cccnc4n3-c3ccc(C)cc3)CC2)cc1` are 0.91 (inactive) and -0.17.
Regarding `CCOC(=O)C1CCCN(C(=O)Cn2c(=O)c3ccccc3n3c(=S)sc(-c4ccccc4)c23)C1` (stereo not drawn), the z-score runs as follows: (stronger effect = lower value) 0.91 (inactive); under setting [1], 0.36.
For the molecule `CCN1CCN(C(=O)c2cc(C)n(CCN3CCCC3)c2C)CC1`, the z-score is -1.12 (inactive) (stronger effect = lower value) and -1.13 under setting [1].
The corresponding values for `Cc1nc(-c2cc(S(=O)(=O)N3CCN(c4ccccc4F)CC3)c(C)s2)cs1` are 1.43 (inactive) and 0.83.
Taken in the same sequence, the figures for `Cc1ccc(-n2cc(C(=O)O)c3ccccc3c2=O)cc1` were 1.03 (inactive) and 0.91.
The corresponding values for `CCC1Oc2cc(S(=O)(=O)N3CCCC(C(=O)N4CCc5ccccc54)C3)c(C)cc2NC1=O` (stereo not drawn) are 0.06 (inactive) and -0.03.
On to `O=C(NCc1ccc2c(c1)OCO2)c1ccc(-c2noc(C3CC3)n2)cc1`, for which the z-score reads like this: (stronger effect = lower value) 0.36 (inactive); under setting [1], 0.22.
Taken in the same sequence, the figures for `COc1ccc(OC)c(CNC(=O)C2CCCN(c3ncnc4c3oc3ccccc34)C2)c1` (stereo not drawn) were -0.39 (inactive) and -0.94.
Turning to `COc1ccc(-c2nc(SCC(=O)Oc3ccc(C)cc3C)n3[nH]c(=O)cc3n2)cc1`, the z-score runs as follows: (stronger effect = lower value) -0.54 (inactive); under setting [1], -0.44.
As to `CCn1nc(C)c(CCN(C)C(=O)NCC2CCCO2)c1C` (stereo not drawn), the z-score runs as follows: (stronger effect = lower value) -1.05 (inactive); under setting [1], -1.68.
The corresponding values for `COc1ccc(NC(=O)N2CCN(C)c3ncccc32)cc1` are -0.52 (inactive) and -1.12.
The corresponding values for `O=C(c1cc2cc(Cl)ccc2[nH]1)N1CCCN(c2ccc(=O)n(-c3ccccc3)n2)CC1` are -1.08 (inactive) and -1.54.
The corresponding values for `CCc1nc(-c2ccc(C(=O)NCC(=O)Nc3ccc(Cl)cc3)cc2)no1` are -0.03 (inactive) and -0.94.
As for `O=S(=O)(Nc1ccc(F)cc1)c1cc(-c2noc(C3CC3)n2)cs1`, the z-score (stronger effect = lower value) is 0.08 (inactive) and the z-score under setting [1] turned out to be -0.4.
The corresponding values for `CN(CCCNC(=O)c1c2c(nc3ccccc13)C(=O)N(C1CCCCC1)C2)c1ccccc1` are -0.07 (inactive) and -1.59.
For `COc1ccc(NC(=O)C2CCN(C(=O)c3ccc(-c4noc(C)n4)cc3)CC2)cc1OC`, the z-score was 0.58 (inactive) (stronger effect = lower value) and -0.71 under setting [1].
Taken in the same sequence, the figures for `CCOC(=O)c1cnc2c(-c3ccccc3)c(COc3ccccc3)nn2c1N` were -0.05 (inactive) and -0.12.
Taken in the same sequence, the figures for `O=C(Cn1cccc1-c1nc(-c2ccc(Cl)cc2)cs1)NCc1ccc2c(c1)OCO2` were 0.32 (inactive) and -0.44.
The corresponding values for `CN(C)C(=O)CN1C(=O)COc2ccc(C(=O)NCc3ccc4c(c3)OCO4)cc21` are 0.4 (inactive) and 0.23.
For `O=C(Nc1ccc2c(c1)OCCO2)c1cccc(Oc2ccnc(-c3ccc(F)cc3)n2)c1`, the z-score (stronger effect = lower value) was -0.1 (inactive) and the z-score under setting [1] was 0.77.
The corresponding values for `O=C(NC1CCCc2ccccc21)c1ccc(-c2cc(N3CCOCC3)ncn2)cc1` (stereo not drawn) are 0.49 (inactive) and -1.29.
The corresponding values for `CCN1CCN(C(=O)C2CCCN(S(=O)(=O)c3cc(-c4noc(C5CC5)n4)sc3C)C2)CC1` (stereo not drawn) are 0.63 (inactive) and 0.78.
On to `Cc1ccccc1C1CC(=O)c2cnc3c(-c4ccc(F)cc4)c(C)nn3c2C1` (stereo not drawn), for which the z-score is 0.81 (inactive) (stronger effect = lower value) and 0.27 under setting [1].
The corresponding values for `CC1CCN(CCCNC(=O)Cc2ccc(NC(=O)N3CCSc4ncccc43)cc2)CC1` are 1.04 (inactive) and 0.79.
The corresponding values for `COc1ccccc1N1CCN(c2ccc(=O)n(CC(=O)NCc3ccccn3)n2)CC1` are -0.67 (inactive) and -0.7.
With `O=S(=O)(Cc1ccccc1)N1CCCC1c1ccc(Cl)cc1` (stereo not drawn), the z-score reads like this: (stronger effect = lower value) -0.27 (inactive); under setting [1], -0.13.
The corresponding values for `CCN1CCN(S(=O)(=O)c2ccc(C)cc2C)c2cccnc21` are -0.02 (inactive) and -0.19.
Taken in the same sequence, the figures for `COc1cccc(NC(=O)c2ccc(-n3nc(N4CCCC4)ccc3=O)cc2)c1` were -0.3 (inactive) and -0.77.
Turning to `O=S(=O)(c1ccc2c(c1)CCCC2)N1CCC2(CC1)Nc1cc(F)ccc1-n1cccc12`, the z-score by setting is: (stronger effect = lower value) -0.8 (inactive); under setting [1], -0.36.
Taken in the same sequence, the figures for `O=C(NC1CC1)c1snc(-c2ccccn2)c1NC(=O)C1CC1` were 0.58 (inactive) and 1.01.
The corresponding values for `CCc1ccc(NS(=O)(=O)c2cc(-c3nc(C(C)C)cs3)cs2)cc1` are -0.41 (inactive) and 0.54.
Taken in the same sequence, the figures for `Cn1cc(CN2CCC(C(=O)N3CCCC3)CC2)c2cc(Cl)ccc21` were -1.08 (inactive) and -0.88.
Turning to `O=C(NCCc1cscn1)[C@H]1CSCN1C(=O)c1ccccc1`, the z-score was 0.46 (inactive) (stronger effect = lower value) and 0.42 under setting [1].
The corresponding values for `COC(=O)CSc1nc2cc(-c3ccccc3)sc2c(=O)n1C` are 0.31 (inactive) and 0.31.
Consider `CC(C)c1nnc2ccc(N3CCN(C(C)C)CC3)nn12`, for which the z-score is, setting by setting: (stronger effect = lower value) 0.55 (inactive); under setting [1], -2.47.
On to `CNC(=O)c1ccc(NC(=O)N2CCCCc3ccccc32)cc1`, for which the z-score is, setting by setting: (stronger effect = lower value) 0.76 (inactive); under setting [1], -0.19.
The corresponding values for `CN(CCc1noc(-c2ccccc2Cl)n1)S(=O)(=O)c1cccc2nsnc12` are 0.03 (inactive) and -1.43.
Taken in the same sequence, the figures for `Cc1csc2ncc(C(=O)N3CCCCCC3)c(=O)n12` were -0.29 (inactive) and -0.07.
For the molecule `CCOC(=O)c1cnc(SC(CC)C(=O)Nc2ccc(Br)cc2)nc1N` (stereo not drawn), the z-score reads like this: (stronger effect = lower value) 0.81 (inactive); under setting [1], 0.87.
Turning to `O=C(CSCc1nc2cccnc2n1C1CCCCC1)NCc1cccc(F)c1`, the z-score is, setting by setting: (stronger effect = lower value) 0.62 (inactive); under setting [1], 1.42.
